The list is not random: actives were taken first. Their share in the collection is about 11%.
USP30 block – human USP30 deubiquitinase inhibition. Q70CQ3. purified USP30, Ub-rhodamine cleavage fluorescence. inhibition, % at 25 µM. actives 5.3% (n = 47,000). AID 1645860
USP17 block – inhibitors of human USP17 deubiquitinase. A8MUK1. purified USP17, Ub-rhodamine cleavage fluorescence, 3 h. inhibition, % at 50 µM. actives 6.5% (n = 47,000). AID 1645855
Target sequence (A8MUK1 whole entry, looked up): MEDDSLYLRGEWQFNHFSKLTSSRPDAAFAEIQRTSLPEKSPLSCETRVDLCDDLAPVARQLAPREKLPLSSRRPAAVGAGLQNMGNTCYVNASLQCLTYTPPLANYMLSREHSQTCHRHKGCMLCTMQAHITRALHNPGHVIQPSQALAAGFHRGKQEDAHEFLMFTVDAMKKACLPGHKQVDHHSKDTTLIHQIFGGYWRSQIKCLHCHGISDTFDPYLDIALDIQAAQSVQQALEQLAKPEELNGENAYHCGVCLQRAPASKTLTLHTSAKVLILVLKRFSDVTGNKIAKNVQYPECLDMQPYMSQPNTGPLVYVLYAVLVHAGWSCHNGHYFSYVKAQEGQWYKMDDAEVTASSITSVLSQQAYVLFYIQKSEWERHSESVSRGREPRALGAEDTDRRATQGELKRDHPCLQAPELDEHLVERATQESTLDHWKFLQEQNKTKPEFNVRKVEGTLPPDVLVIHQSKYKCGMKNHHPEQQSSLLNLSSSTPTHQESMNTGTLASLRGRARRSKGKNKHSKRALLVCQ
USP28 block – inhibitors of human USP28 deubiquitinase. Q96RU2. purified USP28, Ub-rhodamine cleavage fluorescence, 30 min. inhibition, % at 25 µM. actives 3% (n = 47,000). AID 1645857
OTUD3 block – human OTUD3 deubiquitinase inhibition | purified OTUD3, Ub-rhodamine fluorescence, 2 h | actives 0.7% (n = 47,000) | inhibition, % at 25 µM | Q5T2D3
Starred values were filed as active, the others as inactive; i = inactive; · = no result given. Cut-off read from the data, not from the text of the source: active = inhibition above about 30%; inactive = the rest.

SMILES	USP30 block	USP17 block	USP28 block	OTUD3 block
COc1cccc(C(=O)Nc2cnc(-c3ccccc3)nc2)c1	1	4	4	-5
Cc1cc(O)c(C(c2cccc(Cl)c2)c2c(O)cc(C)n(C)c2=O)c(=O)n1C	6	-1	-7	0
COc1ccc(NS(=O)(=O)/C=C/c2ccc(OC)c(OC)c2)cc1	14	-2	6	14
CSc1ccccc1NC(=O)COC(=O)C(Cc1c[nH]c2ccccc12)NC(=O)c1ccccc1Cl (configuration not stated)	30*	25	20	16
N#C/C(=C\c1ccc(C(F)(F)F)cc1)c1c[nH]c2ccccc12	-25	32*	0	-5
COc1ccccc1C(=O)Oc1ccc(-c2ccc(C#N)cc2)cc1	8	49*	5	5
COc1ccc(C(CC(=O)Nc2ccc(Cl)cc2F)NC(=O)C(F)(F)F)cc1 (configuration not stated)	12	31*	-6	2
COc1ccc(CC(=O)Nc2cnc3ccc(C(=O)NCc4ccncc4)cn3c2=O)cc1	-14	30*	2	5
Cc1cccc(C(=O)Nc2nnc(Cc3cn(C)c4ccccc34)s2)c1	-62	27	9	0
COCCN1C[C@H]2CCN(C(=O)C3CCC3)CC[C@H]2S1(=O)=O	15	6	6	13
C=Cc1ccc(Cn2c(C(=O)O)c(CNCCc3c[nH]c4ccccc34)c3ccccc32)cc1	14	24	19	8
Cc1ccc(Cl)cc1NC(=O)Cn1c(=O)n(CCC(=O)NC2CCCC2)c(=O)c2ccccc21	41*	23	15	11
O=c1ncn(Cc2ccc3c(c2)OCO3)cc1-c1ncc(C(F)(F)F)cc1Cl	46*	51*	3	2
CC1=C[C@H]2N(c3ccccc31)[C@H](C(=O)C(C)(C)C)[C@@H](C(=O)c1ccco1)[C@]21C(=O)Nc2ccccc21	-423	-57	-68	-68
COc1cccc2cc(C(=O)Nc3nc(-c4ccncc4)cs3)oc12	31*	31*	15	32*
O=S(=O)(c1cccc2nonc12)N1CCN(C(c2ccccc2)c2ccccc2)CC1	-14	-15	1	2
CCN1C(=O)COc2ccc(-c3noc(-c4ccc(C#N)cc4)n3)cc21	-4	0	-6	-2
O=C(COc1ccccc1)N1CC[C@H](c2nnc(-c3cccnc3)o2)C1	-3	-13	-9	-8
COc1ccccc1NC(=O)C1=C(C)Nc2ncnn2C1c1cccnc1 (configuration not stated)	19	15	11	10
COc1cccc(NC(=O)Nc2nnc3ccccn23)c1	-13	-12	-5	-6
COc1ccc(CNC(=O)c2cccc(-c3cnc(N4CCCC4)nc3)c2)cc1	49*	45*	0	-1
O=C(c1cn(-c2ccc(-c3nc(C4CC4)no3)cn2)cn1)N1CCCCCC1	16	1	8	2
Cc1nnc(SCC(=O)Nc2cccc3ccccc23)n1CCc1ccccc1	4	-3	-8	-6
COc1cc(OC)c(NC(=O)c2cccc(-c3noc(C)n3)c2)cc1Cl	-6	-1	-10	0
CCCc1ccc(C(=O)Nc2nnc(-c3ccccc3Cl)s2)cc1	-5	0	0	3
SMILES	USP30 block	USP17 block	USP28 block	OTUD3 block
COc1ccc(/C=C/c2ccc(=O)n(Cc3ccccc3)n2)cc1	16	20	13	9
Cc1cccc(NC(=O)Cn2c(-c3cnccn3)nc(C)c(C)c2=O)c1C	76*	38*	-1	-1
Cc1cccc(NC(=O)C2CCN(c3nc4nc[nH]c(=O)c4s3)CC2)c1C	-134	-71	-50	-20
CCC(C)[C@H](NC(=O)[C@H](C(C)C)N1C(=O)N2CCc3c([nH]c4ccccc34)[C@@]2(C)C1=O)C(=O)NC1CCCC1 (some centres not stated)	32*	4	12	-1
Cc1ccc(Cn2c(/C=C/c3ccc(F)cc3)nc3ccccc32)cc1	15	2	35*	6
CSc1cccc(NC(=O)C2C3C=CC4(O3)C2C(=O)N(Cc2ccc(C)cc2)C4C(=O)NC2CCCCC2)c1 (configuration not stated)	18	50*	10	9
Cc1ccc(C)c(Nc2nc(NCc3ccccc3)c3ccccc3n2)c1	82*	51*	61*	33*
O=C(Nc1ccc2c(c1)OCO2)c1cnc(N2CCOCC2)nc1	0	40*	17	0
COc1cc(CN2C[C@@H](c3ccccc3)[C@H](c3ccn[nH]3)C2)cc(OC)c1OC	-13	-9	-7	-10
Cc1ccc(Cn2c(CCNC(=O)c3ccc(Cl)cc3)nc3ccccc32)cc1	52*	68*	1	2
COc1ccc(Cn2c(Oc3ccccc3C)nc3c2c(=O)n(C)c(=O)n3C)cc1	32*	27	13	20
C/C=C\C1=CC(=O)[C@]23C[C@H]2[C@]2(C)CO[C@@]1(O)[C@@]3(O)O2	-137	52*	-9	-45
CC(C)NC(=O)[C@H]1C[C@@H]2CN(C(=O)NCC3CCCCC3)C[C@H]1O2	2	-2	-10	-2
Cc1ccc(-c2nnc(NC(=O)C3CCCCC3)o2)c(C)c1	6	38*	4	3
O=C(CCc1ccccc1)Nc1cc(F)c2nc(N3CCOCC3)ccc2c1	-2	16	3	8
O=C(Cc1ccccc1F)N1CCC2(CC1)CC1(CO2)Nc2ccccc2-n2cccc21 (configuration not stated)	-17	53*	1	2
Cc1ccc2nc(CCc3ccc(NS(=O)(=O)c4ccc(F)c(F)c4)cc3)[nH]c2c1	3	1	31*	-8
COc1ccc(NC(=O)COc2cccc3c2CCNC3=O)cc1OC	9	19	9	0
COc1ccc2nc(N3C(=O)c4oc5ccccc5c(=O)c4C3c3ccc([N+](=O)[O-])cc3)sc2c1 (configuration not stated)	-89	3	-30	-25
CC(=O)Nc1ccc(NC(=O)N[C@H]2C[C@H]3CN(C)c4ccccc4CN3C2)cc1	-31	-2	31*	-8
COc1ccc(CCN2Cc3cc4ccccc4nc3OC2=O)cc1	7	0	5	0
CCOC(=O)Cc1cc(=O)n2[nH]c(C)c(-c3ccc(Cl)cc3)c2n1	8	-8	1	1
COc1ncccc1-c1cn[nH]c1-c1ccsc1	·	0	·	-2
O=C(Nc1ccc2c(c1)OCCO2)c1cnc(N2CCOCC2)nc1	-7	-9	42*	-3
CC(O)CNc1ncnc2c1sc1nc(-c3ccccc3)c3c(c12)CCC3 (configuration not stated)	-88	-34	-22	-5
O=C(COc1ccc(Cl)cc1Cl)Nc1noc2ccccc12	-13	40*	0	-6
Cc1cc(C(=O)Nc2ccc3nc(N4CCN(c5ncccn5)CC4)cc(C)c3c2)ccc1[N+](=O)[O-]	25	73*	1	-3
Cc1oncc1C(=O)N1CC[C@H]2CO[C@H](CN3CCOCC3)[C@H]2C1	30*	6	17	19
CSc1ccc(CCNC(=O)CCc2nc3cccnc3n2Cc2ccccc2)cc1	-30	2	-2	0
CCc1nc2c(NC(=O)Nc3cccc(C(=O)OC)c3)cccn2n1	-3	4	50*	-1

Assay outcomes: PubChem, Buhrlage Lab, Dana-Farber Cancer Institute and Novartis Institutes for BioMedical Research (Cambridge, Mass)
